Experiment in all cases: DAPPL (digital affinity profiling via proximity ligation, sequencing); 10 mM Tris-HCl pH 7.5, 50 mM NaCl, 1 mM DTT, 4% glycerol, room temperature, 30 min; GST-TFs on glutathione beads, 16-mer random dsDNA library, 0.1% formaldehyde crosslink after washing; high values mean tight binding
Common to all, as to settings: protein: recombinant; tags: N-terminal GST; dsDNA, one strand shown

The target of experiment [1] is T1, FLI1 (Homo sapiens, UniProt Q01543 1-452).
T1 sequence: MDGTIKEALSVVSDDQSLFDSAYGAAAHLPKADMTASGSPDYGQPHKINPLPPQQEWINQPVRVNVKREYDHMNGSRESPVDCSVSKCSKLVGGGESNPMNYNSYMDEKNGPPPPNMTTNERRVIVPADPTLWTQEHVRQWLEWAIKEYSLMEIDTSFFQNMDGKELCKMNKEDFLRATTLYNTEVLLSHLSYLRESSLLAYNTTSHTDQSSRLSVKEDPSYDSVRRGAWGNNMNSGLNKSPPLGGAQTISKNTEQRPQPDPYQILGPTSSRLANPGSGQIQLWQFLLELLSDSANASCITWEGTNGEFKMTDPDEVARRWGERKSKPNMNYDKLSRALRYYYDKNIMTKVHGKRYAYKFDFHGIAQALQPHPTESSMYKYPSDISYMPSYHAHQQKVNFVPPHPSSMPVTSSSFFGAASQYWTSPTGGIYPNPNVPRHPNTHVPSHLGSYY
The procedure, abridged:
(§1)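 Sequencing on an Illumina NextSeq500 followed washing, crosslinking with 0.1% formaldehyde, proximity ligation (BsaI/T4 ligase, 1 h, 37 °C) and PCR amplification of pools that had been incubated for 30 min at room temperature with 200 nmole of a random double-stranded 16-mer DNA library in Tris/NaCl/DTT/glycerol buffer. Each pool held DNA-barcoded human transcription factors, expressed in yeast as GST fusions and captured on glutathione beads, plus a tag-only sample. Binding signal is a hexamer's read frequency for a factor divided by its frequency in the tag-only sample.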

Experiment [2] has as its target T2, ELK1 (Homo sapiens, UniProt P19419 1-428).
T2 sequence: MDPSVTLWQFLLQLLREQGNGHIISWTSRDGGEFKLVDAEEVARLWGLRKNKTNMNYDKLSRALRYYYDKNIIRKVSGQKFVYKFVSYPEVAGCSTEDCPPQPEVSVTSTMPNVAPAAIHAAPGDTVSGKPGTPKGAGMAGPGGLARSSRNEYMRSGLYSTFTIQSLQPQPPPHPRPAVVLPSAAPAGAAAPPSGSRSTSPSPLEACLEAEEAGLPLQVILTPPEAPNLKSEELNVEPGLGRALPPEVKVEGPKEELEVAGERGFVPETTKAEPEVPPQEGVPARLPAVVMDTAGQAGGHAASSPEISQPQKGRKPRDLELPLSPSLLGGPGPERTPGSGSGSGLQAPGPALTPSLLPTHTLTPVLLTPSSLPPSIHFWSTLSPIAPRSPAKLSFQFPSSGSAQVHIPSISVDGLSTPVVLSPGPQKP
The procedure, abridged:
as §1

Experiment [3] concerns the target T3, GABPA (Homo sapiens, UniProt Q06546 1-454).
T3 sequence: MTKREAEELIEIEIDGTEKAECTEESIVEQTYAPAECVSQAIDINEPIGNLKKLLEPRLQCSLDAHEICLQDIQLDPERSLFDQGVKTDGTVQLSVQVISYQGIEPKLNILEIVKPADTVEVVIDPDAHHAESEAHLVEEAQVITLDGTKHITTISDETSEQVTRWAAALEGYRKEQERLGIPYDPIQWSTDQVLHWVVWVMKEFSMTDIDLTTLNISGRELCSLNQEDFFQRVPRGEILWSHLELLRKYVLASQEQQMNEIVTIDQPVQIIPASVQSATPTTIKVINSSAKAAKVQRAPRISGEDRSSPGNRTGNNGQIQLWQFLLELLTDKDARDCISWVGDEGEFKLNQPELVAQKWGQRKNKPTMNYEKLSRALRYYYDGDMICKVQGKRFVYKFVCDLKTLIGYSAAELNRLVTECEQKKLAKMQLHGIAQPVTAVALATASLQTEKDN
The procedure, abridged:
as §1

Experiment [4] deals with T4, ERG (Homo sapiens, UniProt P11308 1-479).
T4 sequence: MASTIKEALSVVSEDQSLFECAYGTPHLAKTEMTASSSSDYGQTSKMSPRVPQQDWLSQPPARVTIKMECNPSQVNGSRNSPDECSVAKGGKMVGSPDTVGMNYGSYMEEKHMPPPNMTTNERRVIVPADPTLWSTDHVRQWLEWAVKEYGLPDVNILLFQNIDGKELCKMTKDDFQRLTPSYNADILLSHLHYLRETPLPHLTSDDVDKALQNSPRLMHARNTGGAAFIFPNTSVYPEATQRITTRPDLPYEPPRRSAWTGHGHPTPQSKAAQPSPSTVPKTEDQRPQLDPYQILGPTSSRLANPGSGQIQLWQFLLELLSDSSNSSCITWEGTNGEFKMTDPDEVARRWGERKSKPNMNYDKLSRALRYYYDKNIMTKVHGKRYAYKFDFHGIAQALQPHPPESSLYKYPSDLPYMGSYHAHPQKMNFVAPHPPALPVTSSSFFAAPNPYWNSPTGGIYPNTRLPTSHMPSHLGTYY
The procedure, abridged: as §1

The target of experiment [5] is ELF1 (Homo sapiens, UniProt P32519 1-619). An outline of the steps: as §1
Chain of ELF1 (P32519 whole entry): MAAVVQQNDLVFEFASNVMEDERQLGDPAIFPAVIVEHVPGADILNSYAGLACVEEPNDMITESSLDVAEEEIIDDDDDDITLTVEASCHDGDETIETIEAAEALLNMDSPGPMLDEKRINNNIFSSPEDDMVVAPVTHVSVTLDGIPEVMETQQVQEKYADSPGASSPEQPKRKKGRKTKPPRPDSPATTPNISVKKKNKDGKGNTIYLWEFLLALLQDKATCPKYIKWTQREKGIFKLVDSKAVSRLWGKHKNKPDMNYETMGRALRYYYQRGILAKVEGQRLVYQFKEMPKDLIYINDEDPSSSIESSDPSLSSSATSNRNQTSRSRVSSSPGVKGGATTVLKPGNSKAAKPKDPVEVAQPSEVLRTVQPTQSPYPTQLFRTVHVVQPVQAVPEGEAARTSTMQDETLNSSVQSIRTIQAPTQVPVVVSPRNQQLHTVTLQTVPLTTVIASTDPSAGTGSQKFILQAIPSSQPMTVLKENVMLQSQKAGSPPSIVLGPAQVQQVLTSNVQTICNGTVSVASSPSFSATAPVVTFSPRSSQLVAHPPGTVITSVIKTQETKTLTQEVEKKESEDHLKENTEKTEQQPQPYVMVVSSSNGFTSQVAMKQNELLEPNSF
Experiment [6] has as its target T5, EHF (Homo sapiens, UniProt Q9NZC4 1-300).
T5 sequence: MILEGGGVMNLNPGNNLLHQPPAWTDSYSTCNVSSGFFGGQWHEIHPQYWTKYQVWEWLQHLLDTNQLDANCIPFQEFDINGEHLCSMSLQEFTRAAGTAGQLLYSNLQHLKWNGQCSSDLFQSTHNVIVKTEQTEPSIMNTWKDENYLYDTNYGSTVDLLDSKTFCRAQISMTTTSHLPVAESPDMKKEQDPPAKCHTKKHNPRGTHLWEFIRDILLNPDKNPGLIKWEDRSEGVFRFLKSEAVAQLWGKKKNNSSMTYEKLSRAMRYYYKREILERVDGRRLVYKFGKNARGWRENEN
The procedure, abridged:
as §1

The target in experiment [7] is SPI1 (Homo sapiens, UniProt P17947 1-270). An outline of the steps: as §1
The target in experiment [8] is SPIB (Homo sapiens, UniProt Q01892 1-262). The procedure, abridged: as §1
Chain of SPIB (Q01892 whole entry): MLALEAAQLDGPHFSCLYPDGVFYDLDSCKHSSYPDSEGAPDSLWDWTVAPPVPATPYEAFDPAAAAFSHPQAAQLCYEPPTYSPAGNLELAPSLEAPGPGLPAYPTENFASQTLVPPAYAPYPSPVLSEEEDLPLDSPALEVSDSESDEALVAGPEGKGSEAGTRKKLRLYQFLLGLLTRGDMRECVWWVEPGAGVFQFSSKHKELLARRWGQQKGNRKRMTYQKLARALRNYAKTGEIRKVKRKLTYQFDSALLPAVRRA
Experiment [9] addresses T6, ELK3 (Homo sapiens, UniProt P41970 1-407).
T6 sequence: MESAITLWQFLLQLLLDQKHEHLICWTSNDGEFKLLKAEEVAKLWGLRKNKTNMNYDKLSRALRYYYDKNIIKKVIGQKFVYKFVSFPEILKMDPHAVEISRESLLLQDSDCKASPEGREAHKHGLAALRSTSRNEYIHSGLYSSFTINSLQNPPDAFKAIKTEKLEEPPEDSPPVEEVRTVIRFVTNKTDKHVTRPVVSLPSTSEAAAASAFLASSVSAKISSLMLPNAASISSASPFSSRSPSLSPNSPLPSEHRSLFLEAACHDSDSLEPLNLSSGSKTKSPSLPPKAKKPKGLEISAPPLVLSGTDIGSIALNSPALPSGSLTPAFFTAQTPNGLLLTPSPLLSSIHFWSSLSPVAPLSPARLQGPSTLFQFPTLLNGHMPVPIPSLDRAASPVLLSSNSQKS
An outline of the steps:
as §1

Consider TTCGCC, for which the binding signal in experiment [1] is 1.26 fold enrichment (6-mer frequency, TF over GST control); in [2], 1.28 fold enrichment (6-mer frequency, TF over GST control); in [3], 1.2 fold enrichment (6-mer frequency, TF over GST control); in experiment [4] it was 1.15 fold enrichment (6-mer frequency, TF over GST control); in experiment [5] it was 1.15 fold enrichment (6-mer frequency, TF over GST control); in [6] it was 1.11 fold enrichment (6-mer frequency, TF over GST control). The binding signal in experiment [7] is 1.1 fold enrichment (6-mer frequency, TF over GST control); in experiment [8] it was 1.14 fold enrichment (6-mer frequency, TF over GST control); in [9], 1.08 fold enrichment (6-mer frequency, TF over GST control).

Take CTGTTA: the binding signal was 1.22 fold enrichment (6-mer frequency, TF over GST control) in [1]; 1.24 fold enrichment (6-mer frequency, TF over GST control) in experiment [2]; 1.32 fold enrichment (6-mer frequency, TF over GST control) in [3]; 1.28 fold enrichment (6-mer frequency, TF over GST control) in experiment [4]; 1.24 fold enrichment (6-mer frequency, TF over GST control) in [5]; 1.26 fold enrichment (6-mer frequency, TF over GST control) in [6]. Further, the binding signal is 1.27 fold enrichment (6-mer frequency, TF over GST control) in [7]; 1.27 fold enrichment (6-mer frequency, TF over GST control) in experiment [8]; 1.32 fold enrichment (6-mer frequency, TF over GST control) in experiment [9].

With CCCGTT, the binding signal in experiment [1] is 1.17 fold enrichment (6-mer frequency, TF over GST control); in [2], 1.08 fold enrichment (6-mer frequency, TF over GST control); in experiment [3], 1.21 fold enrichment (6-mer frequency, TF over GST control); in experiment [4], 1.26 fold enrichment (6-mer frequency, TF over GST control); in experiment [5], 1.12 fold enrichment (6-mer frequency, TF over GST control); in experiment [6] it was 1.15 fold enrichment (6-mer frequency, TF over GST control). The binding signal in experiment [7] is 1.28 fold enrichment (6-mer frequency, TF over GST control); in [8], 1.19 fold enrichment (6-mer frequency, TF over GST control); in [9] it was 1.18 fold enrichment (6-mer frequency, TF over GST control).

Consider ATTATT, for which the binding signal was 1.14 fold enrichment (6-mer frequency, TF over GST control) in experiment [1]; 1.17 fold enrichment (6-mer frequency, TF over GST control) in experiment [2]; 1.1 fold enrichment (6-mer frequency, TF over GST control) in [3]; 1.17 fold enrichment (6-mer frequency, TF over GST control) in experiment [4]; 1.13 fold enrichment (6-mer frequency, TF over GST control) in experiment [5]; 1.16 fold enrichment (6-mer frequency, TF over GST control) in experiment [6]. Also, the binding signal in experiment [7] is 1.02 fold enrichment (6-mer frequency, TF over GST control); in [8], 1.12 fold enrichment (6-mer frequency, TF over GST control); in experiment [9] it was 1.14 fold enrichment (6-mer frequency, TF over GST control).

In the case of TATTGT, the binding signal in experiment [1] was 1.27 fold enrichment (6-mer frequency, TF over GST control); in experiment [2] it was 1.32 fold enrichment (6-mer frequency, TF over GST control); in [3], 1.29 fold enrichment (6-mer frequency, TF over GST control); in [4], 1.3 fold enrichment (6-mer frequency, TF over GST control); in experiment [5], 1.28 fold enrichment (6-mer frequency, TF over GST control); in experiment [6], 1.23 fold enrichment (6-mer frequency, TF over GST control). Also, the binding signal in experiment [7] is 1.19 fold enrichment (6-mer frequency, TF over GST control); in experiment [8] it was 1.28 fold enrichment (6-mer frequency, TF over GST control); in [9] it was 1.53 fold enrichment (6-mer frequency, TF over GST control).

Turning to TCAAAC, the binding signal in experiment [1] is 1.17 fold enrichment (6-mer frequency, TF over GST control); in experiment [2] it was 1.25 fold enrichment (6-mer frequency, TF over GST control); in experiment [3], 1.26 fold enrichment (6-mer frequency, TF over GST control); in experiment [4] it was 1.26 fold enrichment (6-mer frequency, TF over GST control); in [5], 1.15 fold enrichment (6-mer frequency, TF over GST control); in [6], 1.15 fold enrichment (6-mer frequency, TF over GST control). Moreover, the binding signal in experiment [7] was 1.16 fold enrichment (6-mer frequency, TF over GST control); in [8] it was 1.16 fold enrichment (6-mer frequency, TF over GST control); in [9], 1.2 fold enrichment (6-mer frequency, TF over GST control).

As for TGGATG, the binding signal in [1] was 1.33 fold enrichment (6-mer frequency, TF over GST control); in experiment [2] it was 1.37 fold enrichment (6-mer frequency, TF over GST control); in experiment [3], 1.47 fold enrichment (6-mer frequency, TF over GST control); in experiment [4], 1.32 fold enrichment (6-mer frequency, TF over GST control); in [5], 1.48 fold enrichment (6-mer frequency, TF over GST control); in experiment [6] it was 1.5 fold enrichment (6-mer frequency, TF over GST control). In addition, the binding signal in [7] was 1.37 fold enrichment (6-mer frequency, TF over GST control); in experiment [8] it was 1.64 fold enrichment (6-mer frequency, TF over GST control); in experiment [9] it was 1.49 fold enrichment (6-mer frequency, TF over GST control).

Source of the values: paper PMC7862700, “An all-to-all approach to the identification of sequence-specific readers for epigenetic DNA modifications on cytosine”.
